Among the data in PMC7862700, “An all-to-all approach to the identification of sequence-specific readers for epigenetic DNA modifications on cytosine” are binding signal values, retold here.

Holding throughout (assay): DAPPL (digital affinity profiling via proximity ligation, sequencing); 10 mM Tris-HCl pH 7.5, 50 mM NaCl, 1 mM DTT, 4% glycerol, room temperature, 30 min; GST-TFs on glutathione beads, 16-mer random dsDNA library, 0.1% formaldehyde crosslink after washing; high values mean tight binding
Holding throughout (settings): protein: recombinant; tags: N-terminal GST; dsDNA, one strand shown

One test deals with T1, ELK1 (Homo sapiens, UniProt P19419 1-428).
T1 sequence: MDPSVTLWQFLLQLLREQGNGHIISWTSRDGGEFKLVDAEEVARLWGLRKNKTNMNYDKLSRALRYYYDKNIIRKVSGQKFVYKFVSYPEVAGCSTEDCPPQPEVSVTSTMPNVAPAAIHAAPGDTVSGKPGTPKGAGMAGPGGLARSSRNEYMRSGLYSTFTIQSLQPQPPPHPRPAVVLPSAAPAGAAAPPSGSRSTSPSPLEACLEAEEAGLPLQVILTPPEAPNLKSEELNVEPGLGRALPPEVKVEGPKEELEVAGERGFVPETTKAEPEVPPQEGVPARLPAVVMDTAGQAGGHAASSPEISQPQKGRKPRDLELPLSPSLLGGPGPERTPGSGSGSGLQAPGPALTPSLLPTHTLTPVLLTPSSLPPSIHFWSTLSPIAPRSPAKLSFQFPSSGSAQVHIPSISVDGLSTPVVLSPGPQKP
The method, boiled down:
(§1)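 Pools were built from human transcription factors expressed in yeast as GST fusions, captured on glutathione beads and DNA-barcoded, along with a tag-only sample. Incubation with 200 nmole of a 16-mer random double-stranded DNA library lasted 30 min at room temperature in Tris/NaCl/DTT/glycerol buffer, and was followed by washing, 0.1% formaldehyde crosslinking, proximity ligation, PCR amplification and Illumina NextSeq500 sequencing. Binding signal is the quotient of each hexamer's read frequency for a factor and its frequency for the tag-only sample.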

The target of the next test is T2, GABPA (Homo sapiens, UniProt Q06546 1-454).
T2 sequence: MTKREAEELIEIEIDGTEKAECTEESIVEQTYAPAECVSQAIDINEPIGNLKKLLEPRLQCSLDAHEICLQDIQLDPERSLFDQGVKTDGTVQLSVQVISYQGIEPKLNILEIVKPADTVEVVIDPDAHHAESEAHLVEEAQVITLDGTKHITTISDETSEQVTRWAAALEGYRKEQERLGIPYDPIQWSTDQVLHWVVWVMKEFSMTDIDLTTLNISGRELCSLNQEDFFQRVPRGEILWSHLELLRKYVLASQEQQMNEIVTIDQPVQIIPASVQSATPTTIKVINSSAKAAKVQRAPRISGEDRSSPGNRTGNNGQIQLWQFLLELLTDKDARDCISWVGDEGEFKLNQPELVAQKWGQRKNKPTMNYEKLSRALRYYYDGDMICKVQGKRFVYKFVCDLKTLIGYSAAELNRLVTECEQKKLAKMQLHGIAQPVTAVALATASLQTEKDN
The method, boiled down:
as §1

The target of a further test is T3, ERG (Homo sapiens, UniProt P11308 1-479).
T3 sequence: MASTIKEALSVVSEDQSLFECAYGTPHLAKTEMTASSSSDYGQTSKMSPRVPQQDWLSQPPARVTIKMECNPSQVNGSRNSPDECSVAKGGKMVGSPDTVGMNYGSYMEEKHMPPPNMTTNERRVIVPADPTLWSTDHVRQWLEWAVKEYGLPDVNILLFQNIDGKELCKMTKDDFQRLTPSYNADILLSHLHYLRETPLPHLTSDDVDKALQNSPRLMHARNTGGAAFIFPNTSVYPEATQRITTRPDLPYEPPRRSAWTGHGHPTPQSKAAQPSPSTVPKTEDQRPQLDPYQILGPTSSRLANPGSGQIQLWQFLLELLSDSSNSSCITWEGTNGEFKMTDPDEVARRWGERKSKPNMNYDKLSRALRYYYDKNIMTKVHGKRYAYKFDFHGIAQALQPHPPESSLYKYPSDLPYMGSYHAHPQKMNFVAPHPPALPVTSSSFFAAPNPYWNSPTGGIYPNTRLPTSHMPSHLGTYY
The gist of the method:
as §1

A further test concerns the target ELF1 (Homo sapiens, UniProt P32519 1-619). The method, boiled down: as §1
For the next test, the target named is T4, EHF (Homo sapiens, UniProt Q9NZC4 1-300).
T4 sequence: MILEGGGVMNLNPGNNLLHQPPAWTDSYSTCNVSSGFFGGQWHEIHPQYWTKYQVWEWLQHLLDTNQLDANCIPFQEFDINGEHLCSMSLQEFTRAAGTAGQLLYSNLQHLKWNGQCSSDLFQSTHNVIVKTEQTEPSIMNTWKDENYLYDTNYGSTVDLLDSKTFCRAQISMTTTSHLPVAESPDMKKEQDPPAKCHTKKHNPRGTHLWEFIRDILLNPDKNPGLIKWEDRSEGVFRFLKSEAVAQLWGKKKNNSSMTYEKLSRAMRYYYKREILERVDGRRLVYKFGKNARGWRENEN
The method, boiled down:
as §1

For another test, the target named is SPI1 (Homo sapiens, UniProt P17947 1-270). The method, boiled down: as §1
The next test deals with SPIB (Homo sapiens, UniProt Q01892 1-262). The method, boiled down: as §1
The target in a further test is T5, FEV (Homo sapiens, UniProt Q99581 1-238).
T5 sequence: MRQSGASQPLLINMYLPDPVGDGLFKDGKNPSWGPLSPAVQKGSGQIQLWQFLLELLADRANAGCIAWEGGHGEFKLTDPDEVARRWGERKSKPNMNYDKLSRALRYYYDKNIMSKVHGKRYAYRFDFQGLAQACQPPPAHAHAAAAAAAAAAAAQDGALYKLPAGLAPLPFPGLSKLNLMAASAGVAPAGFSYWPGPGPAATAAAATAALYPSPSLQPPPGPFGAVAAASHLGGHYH
The gist of the method:
as §1

Another test addresses ETV5 (Homo sapiens, UniProt P41161 1-510). The gist of the method: as §1
A further test deals with ELF4 (Homo sapiens, UniProt Q99607 1-663). The gist of the method:
as §1

In another test the target is ETV1 (Homo sapiens, UniProt P50549 1-477). The method, boiled down:
as §1

Another test deals with T6, ERF (Homo sapiens, UniProt P50548 1-548).
T6 sequence: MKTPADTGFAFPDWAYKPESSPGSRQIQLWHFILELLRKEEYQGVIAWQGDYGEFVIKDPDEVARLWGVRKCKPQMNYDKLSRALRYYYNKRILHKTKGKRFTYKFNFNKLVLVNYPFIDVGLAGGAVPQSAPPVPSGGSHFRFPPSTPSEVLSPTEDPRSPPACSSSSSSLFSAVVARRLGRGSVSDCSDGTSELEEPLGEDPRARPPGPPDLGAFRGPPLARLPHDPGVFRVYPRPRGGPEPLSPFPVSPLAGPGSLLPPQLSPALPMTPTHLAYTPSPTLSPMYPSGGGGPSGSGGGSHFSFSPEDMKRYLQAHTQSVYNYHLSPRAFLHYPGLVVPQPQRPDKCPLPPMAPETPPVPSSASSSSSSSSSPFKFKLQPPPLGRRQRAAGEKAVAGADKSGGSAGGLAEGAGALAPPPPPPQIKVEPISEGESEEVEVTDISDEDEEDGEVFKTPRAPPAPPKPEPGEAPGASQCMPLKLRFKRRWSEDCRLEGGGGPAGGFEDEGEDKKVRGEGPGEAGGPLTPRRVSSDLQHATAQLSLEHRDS
The gist of the method:
as §1

In the next test the target is T7, ETV3L (Homo sapiens, UniProt Q6ZN32 1-361).
T7 sequence: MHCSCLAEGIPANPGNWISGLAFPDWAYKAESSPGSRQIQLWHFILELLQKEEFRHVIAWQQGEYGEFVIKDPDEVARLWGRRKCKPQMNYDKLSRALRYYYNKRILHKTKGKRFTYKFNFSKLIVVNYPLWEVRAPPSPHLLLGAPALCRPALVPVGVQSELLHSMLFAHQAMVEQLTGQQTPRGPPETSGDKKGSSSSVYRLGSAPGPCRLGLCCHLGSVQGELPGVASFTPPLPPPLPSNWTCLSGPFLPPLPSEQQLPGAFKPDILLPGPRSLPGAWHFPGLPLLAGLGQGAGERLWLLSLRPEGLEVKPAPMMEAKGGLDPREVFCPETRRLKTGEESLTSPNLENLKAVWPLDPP
The gist of the method: as §1

The target in another test is T8, SPDEF (Homo sapiens, UniProt O95238 1-335).
T8 sequence: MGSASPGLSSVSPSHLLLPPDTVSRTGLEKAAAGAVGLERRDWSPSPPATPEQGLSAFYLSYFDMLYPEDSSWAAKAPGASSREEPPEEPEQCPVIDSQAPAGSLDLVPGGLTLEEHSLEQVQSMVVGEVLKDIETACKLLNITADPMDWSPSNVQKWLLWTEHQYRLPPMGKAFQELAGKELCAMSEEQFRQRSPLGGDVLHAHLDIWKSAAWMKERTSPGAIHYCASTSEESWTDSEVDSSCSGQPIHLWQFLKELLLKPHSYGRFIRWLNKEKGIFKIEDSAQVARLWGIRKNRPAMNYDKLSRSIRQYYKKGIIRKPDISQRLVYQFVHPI
The gist of the method:
as §1

The target of a further test is T9, ETV7 (Homo sapiens, UniProt Q9Y603 1-341).
T9 sequence: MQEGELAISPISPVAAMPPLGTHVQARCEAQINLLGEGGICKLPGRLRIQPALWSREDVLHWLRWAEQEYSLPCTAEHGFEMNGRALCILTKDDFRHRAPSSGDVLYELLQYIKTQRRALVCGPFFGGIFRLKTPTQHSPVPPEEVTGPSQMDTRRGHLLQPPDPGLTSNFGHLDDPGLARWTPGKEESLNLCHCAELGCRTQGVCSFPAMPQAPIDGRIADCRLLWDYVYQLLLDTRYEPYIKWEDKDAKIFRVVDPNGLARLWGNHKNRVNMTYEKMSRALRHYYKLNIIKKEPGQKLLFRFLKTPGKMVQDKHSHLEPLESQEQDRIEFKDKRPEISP
The method, boiled down: as §1

A further test concerns the target T10, ETV3 (Homo sapiens, UniProt P41162-2 1-143).
T10 sequence: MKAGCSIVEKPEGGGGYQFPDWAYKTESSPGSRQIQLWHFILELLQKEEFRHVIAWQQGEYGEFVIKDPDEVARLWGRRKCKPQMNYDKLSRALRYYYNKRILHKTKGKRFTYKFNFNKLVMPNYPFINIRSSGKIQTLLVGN
The gist of the method: as §1

A further test has as its target T11, ELK4 (Homo sapiens, UniProt P28324-2 1-405).
T11 sequence: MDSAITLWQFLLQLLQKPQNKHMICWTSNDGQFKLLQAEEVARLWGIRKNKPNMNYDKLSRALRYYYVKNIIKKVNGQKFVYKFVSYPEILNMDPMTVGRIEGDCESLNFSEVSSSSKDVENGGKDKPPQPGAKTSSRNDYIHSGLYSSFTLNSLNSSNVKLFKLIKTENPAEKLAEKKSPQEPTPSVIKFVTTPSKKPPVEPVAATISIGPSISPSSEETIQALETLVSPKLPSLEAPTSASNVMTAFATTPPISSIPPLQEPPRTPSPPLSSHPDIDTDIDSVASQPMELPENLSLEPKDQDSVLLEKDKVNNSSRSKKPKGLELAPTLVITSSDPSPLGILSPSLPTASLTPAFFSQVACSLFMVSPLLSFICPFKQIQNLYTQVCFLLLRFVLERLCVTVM
The gist of the method:
as §1

For another test, the target named is T12, ETS2 (Homo sapiens, UniProt P15036 1-469).
T12 sequence: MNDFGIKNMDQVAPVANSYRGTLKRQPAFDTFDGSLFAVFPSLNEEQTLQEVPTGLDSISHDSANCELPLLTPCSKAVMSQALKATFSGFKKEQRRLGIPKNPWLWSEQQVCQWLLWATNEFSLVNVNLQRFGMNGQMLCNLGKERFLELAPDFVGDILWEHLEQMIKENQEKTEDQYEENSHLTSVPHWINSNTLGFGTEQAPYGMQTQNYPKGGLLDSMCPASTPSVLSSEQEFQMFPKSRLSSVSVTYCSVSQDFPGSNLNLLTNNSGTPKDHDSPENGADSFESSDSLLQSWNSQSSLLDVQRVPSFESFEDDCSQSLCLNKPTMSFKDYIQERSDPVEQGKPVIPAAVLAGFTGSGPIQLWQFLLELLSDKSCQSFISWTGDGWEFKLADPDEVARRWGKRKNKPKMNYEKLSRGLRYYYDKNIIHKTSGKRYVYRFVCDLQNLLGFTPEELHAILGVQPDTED
The gist of the method: as §1

For a further test, the target named is ETV6 (Homo sapiens, UniProt P41212 1-452). The gist of the method: as §1
Sequence of ETV6 (P41212 whole entry): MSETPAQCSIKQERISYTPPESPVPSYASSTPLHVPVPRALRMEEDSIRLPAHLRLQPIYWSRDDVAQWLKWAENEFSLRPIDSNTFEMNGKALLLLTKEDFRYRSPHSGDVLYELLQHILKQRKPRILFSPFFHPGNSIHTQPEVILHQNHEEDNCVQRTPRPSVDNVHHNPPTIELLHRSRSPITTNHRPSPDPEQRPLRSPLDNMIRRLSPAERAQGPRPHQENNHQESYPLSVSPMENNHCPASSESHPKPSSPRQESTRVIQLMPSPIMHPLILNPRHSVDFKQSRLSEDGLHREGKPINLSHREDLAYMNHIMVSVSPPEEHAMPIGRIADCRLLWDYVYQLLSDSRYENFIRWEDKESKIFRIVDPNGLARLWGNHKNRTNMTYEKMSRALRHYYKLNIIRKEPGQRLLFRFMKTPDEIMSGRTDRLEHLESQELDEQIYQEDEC

Sequence of ELF4 (Q99607 whole entry): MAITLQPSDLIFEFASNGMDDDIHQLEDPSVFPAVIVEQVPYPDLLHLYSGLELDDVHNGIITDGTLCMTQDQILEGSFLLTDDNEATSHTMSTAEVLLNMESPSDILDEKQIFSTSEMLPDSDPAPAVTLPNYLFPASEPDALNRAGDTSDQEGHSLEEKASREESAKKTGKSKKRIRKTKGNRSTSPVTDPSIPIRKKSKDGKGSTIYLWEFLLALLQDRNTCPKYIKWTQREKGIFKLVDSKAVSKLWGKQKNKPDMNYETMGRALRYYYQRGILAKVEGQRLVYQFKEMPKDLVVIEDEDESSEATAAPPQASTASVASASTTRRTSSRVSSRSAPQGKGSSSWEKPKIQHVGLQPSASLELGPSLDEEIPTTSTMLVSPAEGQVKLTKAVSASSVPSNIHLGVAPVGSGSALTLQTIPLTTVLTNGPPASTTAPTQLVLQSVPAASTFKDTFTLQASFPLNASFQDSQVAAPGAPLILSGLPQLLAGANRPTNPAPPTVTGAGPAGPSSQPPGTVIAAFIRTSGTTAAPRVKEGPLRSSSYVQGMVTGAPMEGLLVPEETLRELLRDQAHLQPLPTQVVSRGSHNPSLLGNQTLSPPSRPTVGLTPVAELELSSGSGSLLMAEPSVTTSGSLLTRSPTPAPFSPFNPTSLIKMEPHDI
Sequence of ETV5 (P41161 whole entry): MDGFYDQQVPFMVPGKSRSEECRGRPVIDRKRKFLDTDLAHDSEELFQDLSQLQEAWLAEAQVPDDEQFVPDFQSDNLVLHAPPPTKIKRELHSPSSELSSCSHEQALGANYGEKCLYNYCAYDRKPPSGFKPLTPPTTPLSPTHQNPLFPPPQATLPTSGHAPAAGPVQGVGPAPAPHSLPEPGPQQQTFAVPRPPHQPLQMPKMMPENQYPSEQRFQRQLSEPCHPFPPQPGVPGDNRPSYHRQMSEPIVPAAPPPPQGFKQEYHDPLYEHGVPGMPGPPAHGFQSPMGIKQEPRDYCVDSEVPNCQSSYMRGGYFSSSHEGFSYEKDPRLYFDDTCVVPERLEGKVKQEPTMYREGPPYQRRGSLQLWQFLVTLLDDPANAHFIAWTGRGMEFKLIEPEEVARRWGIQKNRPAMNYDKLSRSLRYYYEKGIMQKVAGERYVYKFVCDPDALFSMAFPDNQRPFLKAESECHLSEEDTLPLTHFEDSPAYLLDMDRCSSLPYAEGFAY
Sequence of ELF1 (P32519 whole entry): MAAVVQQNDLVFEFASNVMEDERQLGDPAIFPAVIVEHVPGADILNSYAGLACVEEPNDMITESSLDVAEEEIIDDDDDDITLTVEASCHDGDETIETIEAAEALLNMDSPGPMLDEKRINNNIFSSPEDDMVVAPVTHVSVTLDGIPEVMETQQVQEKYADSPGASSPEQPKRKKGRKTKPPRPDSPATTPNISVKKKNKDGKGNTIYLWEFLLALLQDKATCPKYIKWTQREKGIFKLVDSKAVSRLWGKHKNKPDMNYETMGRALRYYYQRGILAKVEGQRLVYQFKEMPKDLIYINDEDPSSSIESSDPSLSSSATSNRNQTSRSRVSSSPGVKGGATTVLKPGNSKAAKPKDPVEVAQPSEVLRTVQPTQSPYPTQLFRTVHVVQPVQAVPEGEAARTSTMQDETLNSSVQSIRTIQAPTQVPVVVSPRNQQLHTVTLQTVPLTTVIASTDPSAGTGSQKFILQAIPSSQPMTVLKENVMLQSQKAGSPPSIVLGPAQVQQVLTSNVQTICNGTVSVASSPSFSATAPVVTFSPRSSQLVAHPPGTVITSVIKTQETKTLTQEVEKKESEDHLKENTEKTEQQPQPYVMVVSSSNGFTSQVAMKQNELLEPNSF
Sequence of SPIB (Q01892 whole entry): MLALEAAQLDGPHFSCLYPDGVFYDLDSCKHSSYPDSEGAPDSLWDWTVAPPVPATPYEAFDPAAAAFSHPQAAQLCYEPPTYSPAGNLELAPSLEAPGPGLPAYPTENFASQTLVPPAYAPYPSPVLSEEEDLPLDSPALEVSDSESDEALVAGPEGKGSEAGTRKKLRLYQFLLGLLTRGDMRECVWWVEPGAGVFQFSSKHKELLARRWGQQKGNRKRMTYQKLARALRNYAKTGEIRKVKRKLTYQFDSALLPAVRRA
Sequence of ETV1 (P50549 whole entry): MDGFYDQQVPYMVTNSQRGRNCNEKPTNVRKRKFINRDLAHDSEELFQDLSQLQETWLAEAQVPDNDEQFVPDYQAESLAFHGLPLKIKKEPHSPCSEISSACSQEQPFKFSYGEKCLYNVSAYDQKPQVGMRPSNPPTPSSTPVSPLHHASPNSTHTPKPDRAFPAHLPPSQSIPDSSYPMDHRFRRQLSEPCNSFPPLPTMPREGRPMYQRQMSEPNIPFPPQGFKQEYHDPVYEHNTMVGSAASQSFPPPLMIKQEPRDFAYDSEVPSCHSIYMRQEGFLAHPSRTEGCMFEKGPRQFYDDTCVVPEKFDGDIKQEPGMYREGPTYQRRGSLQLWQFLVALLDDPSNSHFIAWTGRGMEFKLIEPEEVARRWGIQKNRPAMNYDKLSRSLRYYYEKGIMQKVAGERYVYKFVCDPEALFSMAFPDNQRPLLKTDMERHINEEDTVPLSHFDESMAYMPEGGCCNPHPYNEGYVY

As to AGTCCC, the binding signal in the test with ELK1 was 1.06 fold enrichment (6-mer frequency, TF over GST control); with GABPA, 1.03 fold enrichment (6-mer frequency, TF over GST control); with ERG, 1.07 fold enrichment (6-mer frequency, TF over GST control); with ELF1 it was 1.08 fold enrichment (6-mer frequency, TF over GST control); with EHF, 1.01 fold enrichment (6-mer frequency, TF over GST control); in the test with SPI1, 1.26 fold enrichment (6-mer frequency, TF over GST control). Also, the binding signal was 1.03 fold enrichment (6-mer frequency, TF over GST control) with SPIB; 1.09 fold enrichment (6-mer frequency, TF over GST control) with FEV; 1.04 fold enrichment (6-mer frequency, TF over GST control) with ETV5; 1.06 fold enrichment (6-mer frequency, TF over GST control) with ELF4; 1.11 fold enrichment (6-mer frequency, TF over GST control) in the test with ETV1; 1.17 fold enrichment (6-mer frequency, TF over GST control) with ERF. Besides, the binding signal was 1.04 fold enrichment (6-mer frequency, TF over GST control) with ETV3L; 1.03 fold enrichment (6-mer frequency, TF over GST control) with SPDEF; 1.07 fold enrichment (6-mer frequency, TF over GST control) in the test with ETV7; 1.06 fold enrichment (6-mer frequency, TF over GST control) in the test with ETV3.

On to CGCCCA, for which the binding signal with ELK1 was 1.13 fold enrichment (6-mer frequency, TF over GST control); with GABPA, 1.11 fold enrichment (6-mer frequency, TF over GST control); with ERG it was 1.06 fold enrichment (6-mer frequency, TF over GST control); with ELF1 it was 1.04 fold enrichment (6-mer frequency, TF over GST control); in the test with FEV, 1.02 fold enrichment (6-mer frequency, TF over GST control); in the test with ETV5, 1.01 fold enrichment (6-mer frequency, TF over GST control). Also, the binding signal with ELF4 is 1.04 fold enrichment (6-mer frequency, TF over GST control); in the test with ELK4 it was 1.04 fold enrichment (6-mer frequency, TF over GST control); in the test with ERF, 1.08 fold enrichment (6-mer frequency, TF over GST control); in the test with ETS2 it was 1.04 fold enrichment (6-mer frequency, TF over GST control); with ETV6, 1.09 fold enrichment (6-mer frequency, TF over GST control).
